Data as given in the supplement of paper PMC8728848.
The sample as a whole holds a higher share of the strongest signals than the screen did.

Legend:
Assay in all cases: glycan array binding signal (z-score within array); higher = stronger binding
Settings in all cases: glycan notation: IUPAC condensed, linker removed
Fuc(a1-2)Gal = target: Fuc(a1-2)Gal
Summary of the method: (§1)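 Columns mapping to the same glycan were averaged after glycan names were converted to IUPAC-condensed notation. The data come from 3228 arrays in the Consortium for Functional Glycomics database, limited to those with an available protein sequence. Binding is reported as a within-array Z-score averaged across arrays of one protein sequence and across linkers.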

[1] = target: Fuc(a1-2)Gal(b1-4)GlcNAc(b1-3)GalNAc
Summary of the method: as §1

[2] = target: Fuc(a1-2)Gal(b1-4)[Fuc(a1-3)]GlcNAc
Summary of the method: as §1

[3] = target: Fuc(a1-2)[Gal(a1-3)]Gal(b1-3)GlcNAc(b1-6)GalNAc
Summary of the method: as §1

[4] = target: Fuc(a1-2)[GalNAc(a1-3)]Gal(b1-3)GlcNAc(b1-2)Man(a1-3)[Fuc(a1-2)[GalNAc(a1-3)]Gal(b1-3)GlcNAc(b1-2)Man(a1-6)]Man(b1-4)GlcNAc(b1-4)GlcNAc
Summary of the method: as §1

[5] = target: Fuc(a1-2)[GalNAc(a1-3)]Gal(b1-4)GlcNAc(b1-2)Man(a1-3)[Fuc(a1-2)[GalNAc(a1-3)]Gal(b1-4)GlcNAc(b1-2)Man(a1-6)]Man(b1-4)GlcNAc(b1-4)GlcNAc
Summary of the method: as §1

[6] = target: Fuc(a1-2)[GalNAc(a1-3)]Gal(b1-4)GlcNAc(b1-3)Gal(b1-4)GlcNAc(b1-3)Gal(b1-4)GlcNAc
Summary of the method: as §1

[7] = target: Fuc(a1-2)[GalNAc(a1-3)]Gal(b1-4)[Fuc(a1-3)]GlcNAc
Summary of the method: as §1

Fuc(a1-3)GlcNAc = target: Fuc(a1-3)GlcNAc
Summary of the method: as §1

[8] = target: Fuc(a1-3)[Gal(b1-4)]GlcNAc(b1-3)GalNAc
Summary of the method: as §1

[9] = target: Fuc(a1-3)[Gal3S(b1-4)]GlcNAc
Summary of the method: as §1

[10] = target: Fuc(a1-3)[GalNAc(b1-4)]GlcNAc
Summary of the method: as §1

[11] = target: Gal(a1-3)Gal(b1-3)GlcNAc(b1-3)GalNAc
Summary of the method: as §1

[12] = target: Gal(a1-3)[Gal(a1-4)]Gal(b1-4)GlcNAc
Summary of the method: as §1

Gal(b1-3)Gal = target: Gal(b1-3)Gal
Summary of the method: as §1

Gal(b1-3)GlcNAc(b1-2)Man = target: Gal(b1-3)GlcNAc(b1-2)Man
Summary of the method: as §1

[13] = target: Gal(b1-3)GlcNAc(b1-2)Man(a1-3)[Gal(b1-3)GlcNAc(b1-2)Man(a1-6)]Man(b1-4)GlcNAc(b1-4)GlcNAc
Summary of the method: as §1

[14] = target: Gal(b1-3)GlcNAc(b1-3)Gal(b1-3)GlcNAc
Summary of the method: as §1

[15] = target: Gal(b1-3)[Fuc(a1-4)]GlcNAc(b1-3)Gal(b1-3)[Fuc(a1-4)]GlcNAc
Summary of the method: as §1

[16] = target: Gal(b1-4)GlcNAc(b1-2)Man(a1-3)[Gal(b1-4)GlcNAc(b1-2)Man(a1-6)]Man(b1-4)GlcNAc(b1-4)GlcNAc
Summary of the method: as §1

[17] = target: Gal(b1-4)GlcNAc(b1-2)[Gal(b1-4)GlcNAc(b1-6)]Man(a1-6)[Gal(b1-4)GlcNAc(b1-2)Man(a1-3)]Man(b1-4)GlcNAc(b1-4)[Fuc(a1-6)]GlcNAc
Summary of the method: as §1

[18] = target: Gal(b1-4)GlcNAc(b1-3)Gal(b1-4)GlcNAc
Summary of the method: as §1

[19] = target: Gal(b1-4)GlcNAc(b1-3)Gal(b1-4)GlcNAc(b1-3)Gal(b1-4)GlcNAc
Summary of the method: as §1

[20] = target: Gal(b1-4)GlcNAc(b1-3)Gal(b1-4)GlcNAc(b1-3)Gal(b1-4)GlcNAc(b1-2)[Gal(b1-4)GlcNAc(b1-3)Gal(b1-4)GlcNAc(b1-3)Gal(b1-4)GlcNAc(b1-6)]Man(a1-6)[Gal(b1-4)GlcNAc(b1-3)Gal(b1-4)GlcNAc(b1-3)Gal(b1-4)GlcNAc(b1-2)Man(a1-3)]Man(b1-4)GlcNAc(b1-4)[Fuc(a1-6)]GlcNAc
Summary of the method: as §1

[21] = target: Gal(b1-4)GlcNAc(b1-3)Gal(b1-4)GlcNAc(b1-3)Gal(b1-4)GlcNAc(b1-3)Gal(b1-4)GlcNAc(b1-3)Gal(b1-4)GlcNAc(b1-2)Man(a1-3)[Gal(b1-4)GlcNAc(b1-3)Gal(b1-4)GlcNAc(b1-3)Gal(b1-4)GlcNAc(b1-3)Gal(b1-4)GlcNAc(b1-3)Gal(b1-4)GlcNAc(b1-2)Man(a1-6)]Man(b1-4)GlcNAc(b1-4)GlcNAc
Summary of the method: as §1

[22] = target: Gal(b1-4)GlcNAc(b1-3)[Gal(b1-4)GlcNAc(b1-6)]Gal(b1-4)GlcNAc
Summary of the method: as §1

Gal(b1-4)GlcNAc6P = target: Gal(b1-4)GlcNAc6P
Summary of the method: as §1

Gal(b1-6)Gal = target: Gal(b1-6)Gal
Summary of the method: as §1

Gal6S(b1-3)GlcNAc = target: Gal6S(b1-3)GlcNAc
Summary of the method: as §1

Gal6S(b1-3)GlcNAc6S = target: Gal6S(b1-3)GlcNAc6S
Summary of the method: as §1

Glc(a1-6)Glc(a1-6)Glc = target: Glc(a1-6)Glc(a1-6)Glc
Summary of the method: as §1

GlcA(b1-6)Gal = target: GlcA(b1-6)Gal
Summary of the method: as §1

[23] = target: GlcA3S(b1-3)Gal(b1-4)GlcNAc(b1-2)Man
Summary of the method: as §1

[24] = target: GlcNAc(b1-2)Man(a1-3)[GlcNAc(b1-2)Man(a1-6)]Man(b1-4)GlcNAc(b1-4)[Fuc(a1-6)]GlcNAc
Summary of the method: as §1

[25] = target: GlcNAc(b1-2)[GlcNAc(b1-4)]Man(a1-3)[GlcNAc(b1-2)Man(a1-6)]Man(b1-4)GlcNAc(b1-4)GlcNAc
Summary of the method: as §1

[26] = target: GlcNAc(b1-3)[GlcNAc(b1-6)]Gal(b1-4)GlcNAc
Summary of the method: as §1

[27] = target: GlcNAc(b1-3)[GlcNAc(b1-6)]GalNAc
Summary of the method: as §1

GlcNAc(b1-6)GalNAc = target: GlcNAc(b1-6)GalNAc
Summary of the method: as §1

[28] = target: Neu5Ac(a2-3)Gal(b1-3)GalNAc(b1-3)Gal(a1-4)Gal(b1-4)Glc
Summary of the method: as §1

[29] = target: Neu5Ac(a2-3)Gal(b1-3)GlcNAc(b1-2)Man
Summary of the method: as §1

[30] = target: Neu5Ac(a2-3)Gal(b1-4)GlcNAc(b1-2)Man(a1-3)[Neu5Ac(a2-6)Gal(b1-4)GlcNAc(b1-2)Man(a1-6)]Man(b1-4)GlcNAc(b1-4)GlcNAc
Summary of the method: as §1

[31] = target: Neu5Ac(a2-3)Gal(b1-4)GlcNAc(b1-2)[Neu5Ac(a2-3)Gal(b1-4)GlcNAc(b1-4)]Man(a1-3)[GlcNAc(b1-4)][Neu5Ac(a2-3)Gal(b1-4)GlcNAc(b1-2)[Neu5Ac(a2-3)Gal(b1-4)GlcNAc(b1-6)]Man(a1-6)]Man(b1-4)GlcNAc(b1-4)GlcNAc
Summary of the method: as §1

[32] = target: Neu5Ac(a2-3)Gal(b1-4)GlcNAc(b1-2)[Neu5Ac(a2-3)Gal(b1-4)GlcNAc(b1-4)]Man(a1-3)[GlcNAc(b1-4)][Neu5Ac(a2-3)Gal(b1-4)GlcNAc(b1-4)Man(a1-6)]Man(b1-4)GlcNAc(b1-4)GlcNAc
Summary of the method: as §1

[33] = target: Neu5Ac(a2-3)Gal(b1-4)GlcNAc(b1-3)Gal(b1-4)[Fuc(a1-3)]GlcNAc
Summary of the method: as §1

[34] = target: Neu5Ac(a2-6)Gal(b1-4)GlcNAc(b1-3)Gal(b1-3)GlcNAc
Summary of the method: as §1

[35] = target: Neu5Ac(a2-6)Gal(b1-4)GlcNAc(b1-3)Gal(b1-4)GlcNAc(b1-2)Man(a1-3)[Neu5Ac(a2-6)Gal(b1-4)GlcNAc(b1-3)Gal(b1-4)GlcNAc(b1-2)Man(a1-6)]GalNAc
Summary of the method: as §1

[36] = target: Neu5Ac(a2-6)Gal(b1-4)GlcNAc(b1-3)Gal(b1-4)GlcNAc(b1-6)[Gal(b1-3)]GalNAc
Summary of the method: as §1

[37] = target: Neu5Ac(a2-6)Gal(b1-4)GlcNAc(b1-3)[Neu5Ac(a2-6)Gal(b1-4)GlcNAc(b1-6)]GalNAc
Summary of the method: as §1

[38] = target: Neu5Ac(a2-6)Gal(b1-4)GlcNAc(b1-6)[Gal(b1-3)]GalNAc
Summary of the method: as §1

[39] = target: Neu5Ac(a2-8)Neu5Ac(a2-3)[GalNAc(b1-4)]Gal(b1-4)Glc
Summary of the method: as §1

[40] = target: Neu5Ac(b2-6)Gal(b1-4)GlcNAc
Summary of the method: as §1

B1: Clec18A (Homo sapiens) (protein)
chain: PFHTCDLRIDGDCFMVSSEADTYYRARMKCQRKGGVLAQIKRQKVQDILAFYLGRLETTNEVIDSDFETRNFWIGLTYKTAKDSFRWATGEHQAFTSFAFGQPDNHGFGNCVELQASAAFNWNDQRCKTRNRYICQ
Fuc(a1-2)Gal
  glycan array binding signal (z-score): -0.536
[1]
  glycan array binding signal (z-score): -0.366
[2]
  glycan array binding signal (z-score): -0.32
[3]
  glycan array binding signal (z-score): 1.74
[4]
  glycan array binding signal (z-score): -0.538
[5]
  glycan array binding signal (z-score): 4.62
[6]
  glycan array binding signal (z-score): -0.814
[7]
  glycan array binding signal (z-score): -0.083
Fuc(a1-3)GlcNAc
  glycan array binding signal (z-score): -0.783
[8]
  glycan array binding signal (z-score): -0.458
[9]
  glycan array binding signal (z-score): 0.178
[10]
  glycan array binding signal (z-score): 0.38
[11]
  glycan array binding signal (z-score): -0.324
[12]
  glycan array binding signal (z-score): 2.29
Gal(b1-3)Gal
  glycan array binding signal (z-score): -0.801
Gal(b1-3)GlcNAc(b1-2)Man
  glycan array binding signal (z-score): -0.886
[13]
  glycan array binding signal (z-score): 0.56
[14]
  glycan array binding signal (z-score): 4.51
[15]
  glycan array binding signal (z-score): 0.734
[16]
  glycan array binding signal (z-score): 1.15
[17]
  glycan array binding signal (z-score): 3.1
[18]
  glycan array binding signal (z-score): 3.23
[19]
  glycan array binding signal (z-score): 0.45
[20]
  glycan array binding signal (z-score): 3.83
[21]
  glycan array binding signal (z-score): 0.263
[22]
  glycan array binding signal (z-score): 0.596
Gal(b1-4)GlcNAc6P
  glycan array binding signal (z-score): 0.093
Gal(b1-6)Gal
  glycan array binding signal (z-score): 3
Gal6S(b1-3)GlcNAc
  glycan array binding signal (z-score): 3.79
Gal6S(b1-3)GlcNAc6S
  glycan array binding signal (z-score): -0.347
Glc(a1-6)Glc(a1-6)Glc
  glycan array binding signal (z-score): -0.771
GlcA(b1-6)Gal
  glycan array binding signal (z-score): 8.1
[23]
  glycan array binding signal (z-score): -0.619
[24]
  glycan array binding signal (z-score): -0.289
[25]
  glycan array binding signal (z-score): -0.935
[26]
  glycan array binding signal (z-score): -0.673
[27]
  glycan array binding signal (z-score): -0.327
GlcNAc(b1-6)GalNAc
  glycan array binding signal (z-score): 0.314
[28]
  glycan array binding signal (z-score): 2.87
[29]
  glycan array binding signal (z-score): 1.04
[30]
  glycan array binding signal (z-score): -0.398
[31]
  glycan array binding signal (z-score): -0.652
[32]
  glycan array binding signal (z-score): -0.566
[33]
  glycan array binding signal (z-score): -0.342
[34]
  glycan array binding signal (z-score): -0.391
[35]
  glycan array binding signal (z-score): -0.045
[36]
  glycan array binding signal (z-score): 0.884
[37]
  glycan array binding signal (z-score): 3.01
[38]
  glycan array binding signal (z-score): 1.17
[39]
  glycan array binding signal (z-score): 4.6
[40]
  glycan array binding signal (z-score): 0.965
